# Measurements: PubChem BioAssay (NCI)
# This is part of a sample that, as a whole, favours compounds with a hit. Of some 83,000 tested, about 20% had one in any assay.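 Interpretation: 100, growth as untreated; towards 0, rising growth inhibition; 0, no net growth; 0 to -100, cell death. Compounds scoring below 10 were considered active.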 Values without a mark were called inactive. The source made the active and inactive calls.
# Key:
# Test in all cases: NCI-60 one-dose screen, 48 h (100 = growth as untreated, 0 = no growth, -100 = all killed)
# Conditions in all cases: 10 µM unless noted
# SK-MEL-2 melanoma = tested on: SK-MEL-2 melanoma
# EKVX NSCLC = tested on: EKVX NSCLC
# SN12C renal = tested on: SN12C renal
# UO-31 renal = tested on: UO-31 renal
# TK-10 renal = tested on: TK-10 renal
# ACHN renal = tested on: ACHN renal
# CAKI-1 renal = tested on: CAKI-1 renal
# A498 renal = tested on: A498 renal
# CCRF-CEM leukemia = tested on: CCRF-CEM leukemia
# MOLT-4 leukemia = tested on: MOLT-4 leukemia
# SR leukemia = tested on: SR leukemia
# OVCAR-8 ovarian = tested on: OVCAR-8 ovarian
# OVCAR-5 ovarian = tested on: OVCAR-5 ovarian
# OVCAR-4 ovarian = tested on: OVCAR-4 ovarian
# SK-OV-3 ovarian = tested on: SK-OV-3 ovarian
# IGROV1 ovarian = tested on: IGROV1 ovarian
# OVCAR-3 ovarian = tested on: OVCAR-3 ovarian
# HS 578T breast = tested on: HS 578T breast
# NCI/ADR-RES ovarian = tested on: NCI/ADR-RES ovarian
# RPMI-8226 leukemia = tested on: RPMI-8226 leukemia
SMILES,growth (SK-MEL-2 melanoma),growth (EKVX NSCLC),growth (SN12C renal),growth (UO-31 renal),growth (TK-10 renal),growth (ACHN renal),growth (CAKI-1 renal),growth (A498 renal),growth (CCRF-CEM leukemia),growth (MOLT-4 leukemia),growth (SR leukemia),growth (OVCAR-8 ovarian),growth (OVCAR-5 ovarian),growth (OVCAR-4 ovarian),growth (SK-OV-3 ovarian),growth (IGROV1 ovarian),growth (OVCAR-3 ovarian),growth (HS 578T breast),growth (NCI/ADR-RES ovarian),growth (RPMI-8226 leukemia)
CC(C)OC(=O)NNC(=O)c1ccncc1,84.4%,106%,100%,77.8%,103%,96%,94.4%,119%,132%,102%,104%,99.1%,98.5%,101%,106%,98%,93.4%,106%,109%,
CN(C)CCn1cc(-c2ccc3c(Nc4ccc(CC(=O)Nc5cccc(F)c5)cc4)ncnc3c2)cn1,37.2% [30 µM],-34.7% [30 µM] (active),-91.4% [30 µM] (active),-60% [30 µM] (active),-58.5% [30 µM] (active),-51.7% [30 µM] (active),-15.8% [30 µM] (active),59.5% [30 µM],-19.3% [30 µM] (active),-30.6% [30 µM] (active),-20% [30 µM] (active),-29.2% [30 µM] (active),-91.8% [30 µM] (active),-76.5% [30 µM] (active),-26.4% [30 µM] (active),-65.3% [30 µM] (active),-78% [30 µM] (active),-48.7% [30 µM] (active),52.4% [30 µM],
C=C1C(=O)O[C@H]2[C@H]1CC/C(COC(=O)/C=C\C(=O)NCc1ccc(Cn3c(=O)sn(-c4ccc(C#N)cc4)c3=O)cc1)=C\CC[C@@]1(C)O[C@@H]21,-64.9% (active),-56.9% (active),-93.8% (active),-100% (active),-85.1% (active),-100% (active),-69.1% (active),-8.82% (active),-18.1% (active),-32.3% (active),-37.6% (active),-10.9% (active),-83.9% (active),-81.1% (active),37.8%,-98.7% (active),-90.1% (active),-24.9% (active),0.213% (active),
COc1cc(C(=O)/C=C/c2c(C(F)(F)F)nc3ccccn23)cc(OC)c1OC,-49.3% (active),-0.4% (active),3.89% (active),-71.1% (active),11.2%,-78.7% (active),-25.5% (active),8.53% (active),5.58% (active),4.22% (active),-9.2% (active),3.68% (active),,8.45% (active),-1.92% (active),9.02% (active),-57.3% (active),,,-14.6% (active)
C=C(C=O)C1CCC2(C(=O)O)CCC3(C)C(CCC4C5(C)CCC(O)C(C)(C)C5CCC43C)C12 (configuration not stated),30.1%,41.9%,21.5%,-69.3% (active),50.5%,-65.4% (active),-27.6% (active),55.2%,6.48% (active),10.4%,-2.18% (active),16.8%,,34.2%,51%,6.56% (active),-86.9% (active),,,-12.7% (active)
COc1ccc(-c2cn(-c3cccc(C(=O)/C=C/c4cc(OC)c(OC)c(OC)c4)c3)c(=O)[nH]2)cc1,-21.5% (active),6.73% (active),9.79% (active),-33.9% (active),60.8%,-49.9% (active),-12.1% (active),62.8%,6.11% (active),3.77% (active),-12.5% (active),12.4%,,25%,31.6%,8.71% (active),-13.6% (active),,,-45.8% (active)
O=C(O)c1ccc(CO)o1,92.3%,105%,104%,97.7%,103%,105%,102%,114%,106%,100%,100%,95.5%,108%,98.3%,116%,109%,112%,106%,116%,
COc1ccc(/C(C)=C(\c2ccc(Cl)cc2)c2ccc(OCCCN(C)C)cc2)cc1F,97.2%,85.4%,76%,54.2%,78.6%,76.7%,57.3%,80.1%,48.2%,43.1%,-19.7% (active),71.5%,72.6%,54.1%,81.9%,48.5%,63.5%,56.3%,77.1%,
COc1ccc(-c2nc3ncccn3c2/C=C/C(=O)c2cc(OC)c(OC)c(OC)c2)cc1,0.675% (active),1.1% (active),15.7%,17%,15.5%,20.4%,-3.66% (active),-20.5% (active),1.32% (active),4.3% (active),-2.39% (active),9.62% (active),,7.94% (active),-13.5% (active),17.2%,-24.4% (active),,,-32.2% (active)
C[C@]12CCC(=O)C[C@H]1CC[C@@H]1[C@@H]2CC[C@@]2(C)[C@H]1CC[C@]2(O)C(=O)CO,106%,107%,101%,91.6%,131%,96.7%,106%,97.1%,105%,107%,106%,108%,92.3%,,105%,103%,115%,99.1%,107%,103%
COc1ccc(/C(C)=C(\c2ccc(Cl)cc2)c2ccc(OCCN3CCCCC3)cc2)cc1F,64.1%,47.7%,47.4%,11.6%,68.7%,59.2%,17.8%,76%,31%,23.8%,-25.2% (active),59.5%,51.5%,29.1%,63%,46.2%,51%,35%,63%,
Cc1c2c(cn1Cc1ccccc1)CCc1cn(C)nc1-2,114%,73.2%,87%,68.6%,107%,80.3%,58.8%,97.5%,74.4%,69.7%,53.2%,86.5%,,55.4%,108%,102%,107%,,,40.9%
CC(C)c1ccc(NC(=O)Cc2ccc(Nc3ncnc4cc(-c5cnn(CCN(C)C)c5)ccc34)cc2)cc1,65.7% [30 µM],-49.6% [30 µM] (active),-95.9% [30 µM] (active),-72.9% [30 µM] (active),-57.3% [30 µM] (active),-71.5% [30 µM] (active),-40.7% [30 µM] (active),42.2% [30 µM],-28.2% [30 µM] (active),-50.9% [30 µM] (active),-49.1% [30 µM] (active),-27.5% [30 µM] (active),-98.9% [30 µM] (active),-83.1% [30 µM] (active),-30.6% [30 µM] (active),-69.7% [30 µM] (active),-89.6% [30 µM] (active),-60.6% [30 µM] (active),52.4% [30 µM],
COc1cc(/C=C/C(=O)c2cccc(-n3cc(-c4ccc(Cl)cc4)[nH]c3=O)c2)cc(OC)c1OC,34.1%,64.7%,56.3%,52.2%,91.7%,67.5%,65.6%,110%,4.15% (active),26.8%,-15.8% (active),29.3%,,76.9%,84.8%,13.1%,15.8%,,,-27.1% (active)
CCc1cc(Cc2cc(CC)cc(C(C)(C)C)c2O)c(O)c(C(C)(C)C)c1,52.9%,17.7%,19.1%,30.4%,37.8%,13.1%,19.6%,63.7%,12.9%,14.4%,-13.6% (active),20.4%,,14.3%,20.6%,36.3%,32.1%,,,7.4% (active)
CCC(O)(C(c1ccccc1)c1ccccn1)C(c1ccccc1)c1ccccn1 (configuration not stated),97.5%,97.7%,110%,84.3%,107%,95.2%,90.3%,96.7%,114%,87%,83.8%,106%,96.4%,107%,94.8%,101%,102%,131%,109%,
Cc1c2c(cn1Cc1ccccc1)CCc1cn[nH]c1-2,96.4%,99.1%,98.3%,75.2%,118%,99.6%,84.1%,108%,77%,85.1%,51.6%,94.6%,,81.3%,114%,84.5%,100%,,,70.8%
